Results taken from PubChem BioAssay AID602229 (The Scripps Research Institute Molecular Screening Center, 2012).
Among all 360,000 compounds or so, about 1,300 (0.36%) were called active. This is one part of a sample in which actives are shown more often than they occur. Values without a mark were called inactive.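 Rule for the calls: active = inhibition above the mean of all tested compounds plus 3 SD (cut at about 70% in these data); inactive = the rest.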

Each molecule was assayed against Photoreceptor-specific nuclear receptor (Homo sapiens) (UniProt Q9Y5X4) (assay: NR2E3 agonists in two-hybrid cells, primary screen, cell-based, luminescence, CHO-S, Gal4-NCOR/VP16-NR2E3 (AID 602229;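 note: 0% = DMSO with NR2E3 transfected cells and 100% = cells lacking NR2E3 construct; higher means lower luciferase signal from less NR2E3 corepressor binding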)). Settings: luciferase, at 3.98 µM, stronger effect = higher value.
Photoreceptor-specific nuclear receptor (Homo sapiens), sequence (Q9Y5X4 whole entry, looked up, the tested form may be a part): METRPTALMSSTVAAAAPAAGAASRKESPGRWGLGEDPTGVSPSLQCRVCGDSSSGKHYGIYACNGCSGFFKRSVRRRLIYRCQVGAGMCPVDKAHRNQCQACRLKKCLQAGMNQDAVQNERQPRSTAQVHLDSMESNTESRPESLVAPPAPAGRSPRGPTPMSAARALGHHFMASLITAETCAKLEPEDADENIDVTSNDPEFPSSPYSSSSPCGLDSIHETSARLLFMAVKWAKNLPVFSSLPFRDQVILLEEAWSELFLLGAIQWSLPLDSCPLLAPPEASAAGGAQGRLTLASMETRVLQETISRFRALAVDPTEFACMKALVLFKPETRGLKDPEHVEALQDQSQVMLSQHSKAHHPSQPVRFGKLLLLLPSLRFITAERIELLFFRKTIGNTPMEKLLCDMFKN

SMILES	inhibition of corepressor binding
OC(c1ccc(Cl)cc1)c1ncc(-c2ccc(Cl)cc2)[nH]1 (stereo unspecified)	71.4% (active)
Cc1ccsc1CNn1cnnc1SCc1ccccc1F	1.17%
CCCN(CC(=O)Nc1ccc(OC)c(OC)c1)CC(=O)Nc1ccc(F)c(F)c1F	-8.16%
Cc1nn(-c2ccccc2)c(=O)c2noc(C)c12	-0.89%
CCNC(=O)N1CCNC(=O)C1CC(=O)Nc1ccc(C(=O)OCC)cc1 (stereo unspecified)	-12.7%
CN(CCc1cnn(C)c1)Cc1cn(C)nc1-c1ccccc1F	-12.1%
Cc1ccsc1C(=O)OCC(=O)c1cc(C)n(CC2CCCO2)c1C (stereo unspecified)	89.5% (active)
CSCCC(c1nnnn1Cc1ccccc1)N1CCN(C/C=C/c2ccccc2)CC1 (stereo unspecified)	4.41%
CCCN(CC(=O)Nc1ccc(C(N)=O)cc1)CC(=O)Nc1ccccc1C	12.9%
CC1=C(C(=O)NC2CC(C)(C)Cc3c2cnn3-c2ccc(C)cc2)OCCO1 (stereo unspecified)	-12.3%
Cc1ccnc(NC(=O)Cn2ccc([N+](=O)[O-])n2)c1	-2.77%
CS(=O)(=O)N1CCN=C1SCc1ccc(F)cc1	-6.15%
Cc1ccc(O/C=C2\OC(=O)c3ccccc32)cc1	-37.1%
Cc1ccc([N+](=O)[O-])cc1S(=O)(=O)N1CCCN(C)CC1	-11.3%
COc1ccc(C(=O)NC2CCCc3c2cnn3-c2cccc(C)c2C)c(OC)n1 (stereo unspecified)	91.3% (active)
COC(=O)c1cc(S(=O)(=O)NCC2CCN(Cc3ccc(Cl)cc3)CC2)cn1C	16.9%
Cc1cc2oc(=O)cc(CN(C)Cc3ccc(OC(F)F)cc3)c2cc1Cl	-26%
COc1ccc(CNC(=O)COc2cccnc2[N+](=O)[O-])cc1	-7.82%
C[C@@H]1NC(=O)c2cc([N+](=O)[O-])cc(F)c2NCCC[C@@H](C(N)=O)NC(=O)[C@H](CC(N)=O)NC1=O	-1.65%

SMILES	inhibition of corepressor binding
COCCCn1cc(CN2CC(N(C)C)CS2(=O)=O)nn1 (stereo unspecified)	20.1%
COC(=O)c1scc(C)c1NC(=O)CSc1ccc(Cl)cc1	2.57%
COc1ccc(NS(=O)(=O)c2ccc(N3CCN(CCO)CC3)c([N+](=O)[O-])c2)cc1	17.4%
CCCCC(=O)N(c1ccc(OC)cc1)C1C=CS(=O)(=O)C1 (stereo unspecified)	-26%
Cc1ccc(F)cc1NC(=O)CSCc1c(C)noc1C	-16.1%
Cc1ccc(S(=O)(=O)N2CCN(c3ncnc4ccccc34)CC2)cc1	89.9% (active)
O=C1CSC(c2cccc(F)c2)N1c1ccccc1F (stereo unspecified)	-28.1%
OC[C@@H]1CN(Cc2cccs2)C[C@H](n2cnc3c(NC4CCCC4)ncnc32)O1	-11.2%
O=C(c1ccc(N2CCCC2=O)cc1)N1CCN(c2ccc(C(F)(F)F)cc2[N+](=O)[O-])CC1	82.8% (active)
CCc1cccc(NC(=O)COC(=O)C2CCN(c3ccc(C(F)(F)F)cn3)CC2)c1	-19.1%
O=C1CC(=O)Nc2cc(S(=O)(=O)N3CCN(c4cccc(C(F)(F)F)c4)CC3)ccc2N1	-3.07%
CC1CCCC(NC(=O)CN2CCN(Cc3ccc(Cl)cc3)C2=O)C1C (stereo unspecified)	2.85%
COc1cnc(-c2ccccn2)nc1Oc1ccc(C(C)(C)C)cc1	103% (active)
CN(C)C(=S)N=c1ssc(=S)n1Cc1ccco1	91.5% (active)
FC(F)(F)c1nnc2c3ccccc3c(Cl)nn12	-2.37%
NS(=O)(=O)c1cc(C(=O)NCCOc2ccccc2)c(Cl)cc1Cl	16%
COc1ccc(S(=O)(=O)Nc2ccc3oc(C)c(C(C)=O)c3c2)cc1	60.2%
CC(=O)Nc1ccc(S(=O)(=O)NCC(=O)OCc2cc(=O)oc3ccc4ccccc4c23)cc1	-8.3%
CCCc1cc(=O)[nH]c(SCc2ccc(C#N)cc2)n1	-25.9%

SMILES	inhibition of corepressor binding
CCn1nc(C)c(CN2CCN(Cc3ccc(OC)c(C)c3C)C(CCO)C2)c1C (stereo unspecified)	-29.8%
COc1ccc(CCNC(=O)CSCc2ccc(Br)cc2)cc1OC	-15%
CCCCC(NS(=O)(=O)c1ccc(C)cc1)C(=O)Oc1ccc2c3c(c(=O)oc2c1)CCC3 (stereo unspecified)	-22.6%
CC[C@H]1CN2CCc3cc(OC)c(OC)cc3[C@@H]2C[C@@H]1C[C@H]1NCCc2cc(OC)c(OC)cc21	104% (active)
CCc1nc2ccc(C(=O)NC3CCN(Cc4ccccc4)CC3)cn2c1N(CC)CCOC	-6.67%
CCN(C(=O)CSc1nnnn1-c1ccc(OC)cc1)C1CCS(=O)(=O)C1 (stereo unspecified)	-16.1%
CCN(CC)S(=O)(=O)c1ccc(N(C)CCc2ccc(OC)c(OC)c2)nc1	14.8%
O=C(Nc1cccc(Cl)c1)Nc1ccccc1NS(=O)(=O)c1cccs1	-13.8%
Fc1cccc(CSc2nnc3ccc(-c4ccncc4)nn23)c1	6.42%
Cc1nc(NC(=O)CCC(=O)O)sc1C(=O)N(C)C	-26.6%
O=C1C=C(c2cccc(Cl)c2)C[C@@H](c2ccc(F)cc2)C1	-24.8%
O=C(CSc1ccccn1)N1CCN(S(=O)(=O)c2ccc(Cl)cc2)CC1	-21.8%
CCN1C(=O)/C(=C\N2CCOCC2)SC1=S	-3.91%
CC(C)(C)c1ccc(Oc2ccc(N)cc2)cc1	62.9%
COc1ccc(NS(=O)(=O)c2ccc(Oc3c(C#N)cccc3C#N)cc2)cc1	86.5% (active)
Cc1ccc(C)c(NC(=O)CN(C)C(=O)c2ccc3ncsc3c2)c1	-19.7%
O=C(NCc1ccccc1)c1cccc(NC(=O)C2CCCCC2)c1	-12.6%
CCn1c(CNC(=O)c2cc(OC)c(OC)c(OC)c2)cc2cc(C)ccc21	89.3% (active)
